Measured values published in ChEMBL document CHEMBL1961873, “Compounds: GSK PKIS; Assays: Nanosyn kinase panel” (2012).

Assays:
[1] = biological target: Casein kinase I isoform gamma-2 (Homo sapiens) (UniProt P78368); conditions: at 1 µM
[2] = biological target: Casein kinase I isoform gamma-3 (Homo sapiens) (UniProt Q9Y6M4); conditions: at 0.1 µM
[3] = biological target: Casein kinase I isoform gamma-3 (Homo sapiens) (UniProt Q9Y6M4); conditions: at 1 µM
[4] = biological target: Cyclin-dependent kinase 1 (Homo sapiens) (UniProt P06493); conditions: at 0.1 µM
[5] = biological target: Cyclin-dependent kinase 1 (Homo sapiens) (UniProt P06493); conditions: at 1 µM
[6] = biological target: Cyclin-dependent kinase 2 (Homo sapiens) (UniProt P24941); conditions: at 0.1 µM
[7] = biological target: Cyclin-dependent kinase 2 (Homo sapiens) (UniProt P24941); conditions: at 1 µM
[8] = biological target: Cyclin-dependent kinase 2 (Homo sapiens) (UniProt P24941); conditions: at 0.1 µM; remark: listed apart in the source
[9] = biological target: Cyclin-dependent kinase 2 (Homo sapiens) (UniProt P24941); conditions: at 1 µM; remark: listed apart in the source
[10] = biological target: T1, CDK3/Cyclin E (Homo sapiens) (UniProt P24864+Q00526); conditions: at 0.1 µM
[11] = biological target: T1, CDK3/Cyclin E (Homo sapiens); conditions: at 1 µM
[12] = biological target: Cyclin-dependent kinase 4 (Homo sapiens) (UniProt P11802); conditions: at 0.1 µM
[13] = biological target: Cyclin-dependent kinase 4 (Homo sapiens) (UniProt P11802); conditions: at 1 µM
[14] = biological target: Cyclin-dependent kinase 5 (Homo sapiens) (UniProt Q00535); conditions: at 0.1 µM
[15] = biological target: Cyclin-dependent kinase 5 (Homo sapiens) (UniProt Q00535); conditions: at 1 µM
[16] = biological target: Cyclin-dependent kinase 6 (Homo sapiens) (UniProt Q00534); conditions: at 0.1 µM
[17] = biological target: Cyclin-dependent kinase 6 (Homo sapiens) (UniProt Q00534); conditions: at 1 µM
[18] = biological target: Dual specificity protein kinase CLK2 (Homo sapiens) (UniProt P49760); conditions: at 0.1 µM
[19] = biological target: Dual specificity protein kinase CLK2 (Homo sapiens) (UniProt P49760); conditions: at 1 µM
[20] = biological target: Dual specificity protein kinase CLK3 (Homo sapiens) (UniProt P49761); conditions: at 0.1 µM
Sequence of Dual specificity protein kinase CLK3 (Homo sapiens) (P49761 whole entry, looked up): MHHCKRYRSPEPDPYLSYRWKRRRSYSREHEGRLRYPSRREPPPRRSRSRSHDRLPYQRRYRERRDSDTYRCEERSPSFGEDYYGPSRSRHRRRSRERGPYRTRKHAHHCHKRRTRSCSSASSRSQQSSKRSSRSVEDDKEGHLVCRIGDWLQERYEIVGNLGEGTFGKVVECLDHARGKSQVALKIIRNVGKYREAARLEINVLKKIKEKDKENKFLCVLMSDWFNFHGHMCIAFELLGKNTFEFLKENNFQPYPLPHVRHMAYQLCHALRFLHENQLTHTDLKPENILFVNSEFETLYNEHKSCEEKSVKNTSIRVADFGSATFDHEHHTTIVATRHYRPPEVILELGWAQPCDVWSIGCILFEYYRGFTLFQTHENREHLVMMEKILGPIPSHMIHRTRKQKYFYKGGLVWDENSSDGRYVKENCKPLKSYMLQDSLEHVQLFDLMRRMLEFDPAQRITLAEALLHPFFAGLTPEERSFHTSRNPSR

T1 sequence (P24864 whole entry, looked up): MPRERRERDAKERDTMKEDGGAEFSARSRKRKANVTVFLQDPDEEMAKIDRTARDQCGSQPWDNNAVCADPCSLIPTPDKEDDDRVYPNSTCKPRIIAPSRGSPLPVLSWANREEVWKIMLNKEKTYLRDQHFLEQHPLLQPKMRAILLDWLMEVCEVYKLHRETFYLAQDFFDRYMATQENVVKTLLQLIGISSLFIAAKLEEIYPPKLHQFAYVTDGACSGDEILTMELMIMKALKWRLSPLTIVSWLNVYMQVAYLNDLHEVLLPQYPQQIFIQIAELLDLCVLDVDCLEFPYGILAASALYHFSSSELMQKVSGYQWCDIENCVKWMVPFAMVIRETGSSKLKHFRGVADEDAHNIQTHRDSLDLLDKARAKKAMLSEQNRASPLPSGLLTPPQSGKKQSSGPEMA
T1 sequence (Q00526 whole entry, looked up): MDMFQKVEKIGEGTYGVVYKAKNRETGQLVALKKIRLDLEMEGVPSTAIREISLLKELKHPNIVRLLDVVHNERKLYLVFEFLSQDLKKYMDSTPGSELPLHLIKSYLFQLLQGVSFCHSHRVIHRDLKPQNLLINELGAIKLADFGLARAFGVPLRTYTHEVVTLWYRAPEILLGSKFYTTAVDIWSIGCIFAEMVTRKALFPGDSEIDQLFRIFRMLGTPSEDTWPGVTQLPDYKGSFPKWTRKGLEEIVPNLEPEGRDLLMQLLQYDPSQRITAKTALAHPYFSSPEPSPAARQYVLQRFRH
Sequence of Cyclin-dependent kinase 6 (Homo sapiens) (Q00534 whole entry): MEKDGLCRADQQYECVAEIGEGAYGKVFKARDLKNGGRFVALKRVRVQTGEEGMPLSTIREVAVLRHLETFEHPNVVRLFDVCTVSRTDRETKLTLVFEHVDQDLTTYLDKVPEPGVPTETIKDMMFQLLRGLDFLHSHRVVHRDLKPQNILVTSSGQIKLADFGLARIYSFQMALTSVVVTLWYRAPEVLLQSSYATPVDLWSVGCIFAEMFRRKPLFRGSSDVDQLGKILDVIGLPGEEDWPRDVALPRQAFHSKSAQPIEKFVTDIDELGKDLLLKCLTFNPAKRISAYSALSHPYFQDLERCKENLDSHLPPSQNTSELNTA
Sequence of Dual specificity protein kinase CLK2 (Homo sapiens) (P49760 whole entry, looked up): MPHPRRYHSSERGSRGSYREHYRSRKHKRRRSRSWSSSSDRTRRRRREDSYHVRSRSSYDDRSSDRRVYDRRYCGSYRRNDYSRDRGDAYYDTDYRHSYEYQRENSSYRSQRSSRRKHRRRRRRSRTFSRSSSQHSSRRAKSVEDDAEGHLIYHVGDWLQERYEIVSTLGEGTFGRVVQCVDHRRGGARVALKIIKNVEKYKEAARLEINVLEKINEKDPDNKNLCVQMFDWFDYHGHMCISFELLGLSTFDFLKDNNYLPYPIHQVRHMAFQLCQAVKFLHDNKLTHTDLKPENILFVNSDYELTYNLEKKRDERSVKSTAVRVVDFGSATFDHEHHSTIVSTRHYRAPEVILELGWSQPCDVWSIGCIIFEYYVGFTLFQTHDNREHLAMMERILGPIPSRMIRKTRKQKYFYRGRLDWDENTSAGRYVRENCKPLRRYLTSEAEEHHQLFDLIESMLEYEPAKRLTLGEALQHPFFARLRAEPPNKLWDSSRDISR
Sequence of Casein kinase I isoform gamma-2 (Homo sapiens) (P78368 whole entry, looked up, canonical isoform): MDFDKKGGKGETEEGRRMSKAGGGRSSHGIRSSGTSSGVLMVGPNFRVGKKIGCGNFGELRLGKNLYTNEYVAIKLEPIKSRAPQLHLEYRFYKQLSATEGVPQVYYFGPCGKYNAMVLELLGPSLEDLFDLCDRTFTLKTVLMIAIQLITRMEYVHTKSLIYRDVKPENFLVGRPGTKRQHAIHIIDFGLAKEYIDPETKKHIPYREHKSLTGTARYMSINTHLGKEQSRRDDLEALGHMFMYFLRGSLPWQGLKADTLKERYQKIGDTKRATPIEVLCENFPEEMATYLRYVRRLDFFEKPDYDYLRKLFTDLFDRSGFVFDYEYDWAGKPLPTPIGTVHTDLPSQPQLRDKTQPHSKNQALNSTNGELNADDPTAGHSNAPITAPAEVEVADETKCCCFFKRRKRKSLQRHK
Sequence of Cyclin-dependent kinase 5 (Homo sapiens) (Q00535 whole entry, looked up): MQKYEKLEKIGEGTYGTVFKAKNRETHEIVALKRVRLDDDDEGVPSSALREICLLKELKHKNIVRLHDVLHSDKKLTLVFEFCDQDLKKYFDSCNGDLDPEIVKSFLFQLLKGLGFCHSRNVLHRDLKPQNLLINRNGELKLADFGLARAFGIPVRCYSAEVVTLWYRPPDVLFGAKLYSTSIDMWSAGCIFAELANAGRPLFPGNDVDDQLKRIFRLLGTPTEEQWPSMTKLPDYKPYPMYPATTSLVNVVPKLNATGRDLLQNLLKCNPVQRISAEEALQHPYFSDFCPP
Sequence of Cyclin-dependent kinase 1 (Homo sapiens) (P06493 whole entry, looked up): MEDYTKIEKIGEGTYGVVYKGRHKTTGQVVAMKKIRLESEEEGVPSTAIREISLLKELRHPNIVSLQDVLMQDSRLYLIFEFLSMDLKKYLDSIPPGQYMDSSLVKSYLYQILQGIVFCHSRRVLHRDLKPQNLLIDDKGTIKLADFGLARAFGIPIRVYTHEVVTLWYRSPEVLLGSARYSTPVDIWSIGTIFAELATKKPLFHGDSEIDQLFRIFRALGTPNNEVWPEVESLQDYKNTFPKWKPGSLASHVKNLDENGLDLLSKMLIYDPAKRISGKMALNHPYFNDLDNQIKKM
Sequence of Cyclin-dependent kinase 4 (Homo sapiens) (P11802 whole entry): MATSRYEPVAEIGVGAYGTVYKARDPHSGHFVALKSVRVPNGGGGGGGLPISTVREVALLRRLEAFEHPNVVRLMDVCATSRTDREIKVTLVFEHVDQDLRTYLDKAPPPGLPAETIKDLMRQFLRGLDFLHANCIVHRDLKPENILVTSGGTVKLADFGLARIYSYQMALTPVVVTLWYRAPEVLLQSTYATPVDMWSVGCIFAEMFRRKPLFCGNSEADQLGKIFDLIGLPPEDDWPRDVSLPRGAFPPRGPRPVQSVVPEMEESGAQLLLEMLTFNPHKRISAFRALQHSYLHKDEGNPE
Sequence of Casein kinase I isoform gamma-3 (Homo sapiens) (Q9Y6M4 whole entry, looked up, canonical isoform): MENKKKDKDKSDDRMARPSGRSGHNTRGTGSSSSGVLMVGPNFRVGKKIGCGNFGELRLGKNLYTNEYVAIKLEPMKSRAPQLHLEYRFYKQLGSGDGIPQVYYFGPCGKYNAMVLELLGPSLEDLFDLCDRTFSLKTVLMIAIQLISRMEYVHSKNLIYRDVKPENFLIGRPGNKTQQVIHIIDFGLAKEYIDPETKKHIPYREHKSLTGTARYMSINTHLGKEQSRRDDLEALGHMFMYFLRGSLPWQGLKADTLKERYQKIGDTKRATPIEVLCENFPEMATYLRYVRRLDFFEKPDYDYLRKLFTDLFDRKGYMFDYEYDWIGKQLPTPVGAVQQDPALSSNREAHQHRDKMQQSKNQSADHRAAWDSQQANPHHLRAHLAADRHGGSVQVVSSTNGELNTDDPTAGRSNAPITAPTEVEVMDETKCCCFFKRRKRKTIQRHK

Row | Compound | inhibition [1] [%] | inhibition [2] [%] | inhibition [3] [%] | inhibition [4] [%] | inhibition [5] [%] | inhibition [6] [%] | inhibition [7] [%] | inhibition [8] [%] | inhibition [9] [%] | inhibition [10] [%] | inhibition [11] [%] | inhibition [12] [%] | inhibition [13] [%] | inhibition [14] [%] | inhibition [15] [%] | inhibition [16] [%] | inhibition [17] [%] | inhibition [18] [%] | inhibition [19] [%] | inhibition [20] [%]
1 | O=C(Nc1ccc(Oc2ccc3[nH]c(NC(=O)c4ccccc4)nc3c2)cc1)Nc1cc(C(F)(F)F)ccc1F | 2.09 | 1.5 | 2.93 | 0.28 | 3.27 | 0.68 | 4.24 | 2.28 | 4.67 | 1.65 | -1.42 | 3.17 | 4.9 | 0.47 | 3.03 | 2.76 | 4.46 | 0.71 | 1.05 | 1.59
2 | CCc1ccc(Oc2nccc(-c3c(-c4ccc(F)cc4)ncn3C3CCNCC3)n2)cc1 | 11.5 | 6.23 | 30 | 2.36 | 2.02 | 3.63 | 2.75 | 2.03 | 2.75 | -2.23 | -3.4 | 1.49 | 2.34 | 0.94 | 2.25 | -3.34 | -4.3 | 1.29 | 3.58 | 0.96
3 | FC(F)(F)c1cccc(Nc2nccc(-c3cnn4nc(-c5ccccc5)ccc34)n2)c1 | 2.62 | 1.84 | 2.44 | 0.56 | 4.07 | 1.41 | 13.5 | 3.41 | 26.4 | -1.25 | 2.5 | 1.39 | 5.84 | 0.4 | 3.29 | 0.39 | 2.53 | 57.2 | 92.1 | 1.66
4 | CS(=O)(=O)CCNCc1ccc(-c2ccc3ncnc(Nc4ccc(OCc5ccccc5)c(Br)c4)c3c2)o1 | -0.24 | -0.8 | -2.02 | -4.43 | -2.83 | -2.31 | -1.03 | -1.96 | -0.05 | -2.03 | -3.92 | -1.53 | -0.83 | -3.53 | -2.4 | -4.44 | -4.65 | 1.39 | -1.17 | -3.26
5 | COc1ccc2ncn(-c3cc(O[C@H](C)c4ccccc4Cl)c(C(N)=O)s3)c2c1 | 0.41 | -0.98 | -2.81 | -3.45 | -2.45 | -2.63 | -1.27 | -1.28 | 1.93 | -2.44 | -2.98 | -2.27 | -0.19 | -3.87 | -2.17 | -3.71 | -2.1 | 0.43 | 0.2 | -2.29
6 | NC(=O)Cc1ccccc1Oc1nccc(-c2c(-c3ccc(F)cc3)ncn2C2CCNCC2)n1 | 10.5 | 3.98 | 8.65 | -0.31 | -0.43 | 1.15 | 2 | 1.82 | 2.1 | 2.95 | -1.4 | 0.31 | 0.75 | 0.66 | 0.67 | -4.52 | 0.67 | 1.69 | 2.11 | 1.44
7 | COc1ccc(-c2ccc3c(NC(=O)C4CC4)n[nH]c3n2)cc1 | 1.22 | 1.89 | 2.61 | 0.44 | 4.03 | 1.61 | 10.7 | 1.4 | 4.59 | 2.19 | 3.03 | 1.65 | 11.4 | 0.42 | 2.12 | 5.98 | 38 | 0.68 | 1.56 | 0.83
8 | NS(=O)(=O)c1ccc(N/N=C2\C(=O)Nc3ccc(C(=O)NCCCn4ccnc4)cc32)cc1 | 9.42 | 5.52 | 12.9 | 20.5 | 66.7 | 97.4 | 97.9 | 65 | 82.4 | 27.8 | 88.6 | 16.6 | 57.1 | 33.8 | 72.8 | 10 | 57.2 | 15.6 | 66.1 | 1.77
9 | Fc1ccc(-c2ncn(C3CCNCC3)c2-c2ccnc(Oc3ccc(Oc4ccccc4)cc3)n2)cc1 | 14.6 | 7.8 | 26.3 | 1.88 | 2.92 | 3.49 | 4.28 | 2.95 | 4.3 | -3.73 | -1.29 | 4.1 | 3.52 | 0.97 | 1.86 | -6.79 | -6.24 | 2.06 | 4.62 | 0.9
10 | Cc1ccc(C(=O)NC2CCC2)cc1-c1ccc(C(=O)NCC2CC2)cc1 | 2.95 | 2.2 | 2.4 | 0.42 | 1.39 | 2.38 | 0.45 | 2.25 | 3.3 | 2.79 | -2.09 | 2.48 | 3.14 | 0.96 | 1.18 | -2.65 | 1.04 | 0.82 | 1.37 | 1.37
11 | COc1cc2ncn(-c3cc(OCc4ccccc4C(F)(F)F)c(C(C)=O)s3)c2cc1OC | 3.62 | 2.1 | 2.97 | 0.91 | 2.22 | 0.94 | 2.63 | 2.2 | 3.96 | -1.43 | -2.36 | 1.74 | 2.66 | 0.4 | 1.96 | -0.64 | -0.67 | 0.9 | -0.63 | 0.94
12 | CN1CCN(CCCNc2nc3ccc(Oc4ccc(NC(=O)Nc5cc(C(F)(F)F)ccc5F)cc4)cc3[nH]2)CC1 | -2.41 | -3.59 | -4.66 | -2.5 | -3.79 | -3.51 | 5.29 | -2.32 | -2.03 | 0.7 | 2.2 | -3.04 | -2.88 | -2.74 | -3.46 | -4.09 | -1.64 | 2.17 | 1.41 | -3.87
13 | COC(=O)Nc1nc2ccc(Sc3ccc(NC(=O)Nc4cc(C(F)(F)F)ccc4F)cc3)cc2[nH]1 | 1.01 | 0.1 | 0.39 | 0.09 | 3.86 | -0.08 | 6.71 | 0.48 | 0.81 | -0.31 | 0.64 | -4.86 | 1.81 | 0.21 | 1.9 | 7.92 | 2.22 | 1.38 | -0.84 | 0.48
14 | c1ccc(Oc2ccc(Nc3ncc(-c4ccccc4)o3)cc2)cc1 | 2.07 | -0.2 | 1.13 | 0.18 | 1.13 | 0.43 | 1.24 | 0.94 | 3.16 | 0.29 | -2.54 | 1.05 | 1.2 | 0.52 | 1.6 | 1.34 | 3.56 | -0.16 | -0.28 | 0.6
15 | CN(c1ccc(NC(=O)Nc2c(Cl)cccc2Cl)cc1)c1ccnc(Nc2cccc(CS(C)(=O)=O)c2)n1 | 0.63 | 1.67 | -1.25 | 0.58 | 3.72 | 3.62 | 12.2 | -0.54 | 2.62 | 0.7 | -0.7 | -0.86 | -0.25 | 0.43 | 1.99 | 3.57 | -0.75 | 3.63 | 5.49 | -0.2
16 | CNC(=O)c1cncc(/C=C/c2c(C)cccc2C)c1 | -0.99 | -1.38 | -0.55 | -3.38 | 1.17 | -3.98 | 4.82 | -1.1 | -2.25 | -0.48 | -0.8 | -2.46 | -1.6 | -2.99 | -1.16 | 3.56 | 0.79 | 0.58 | -1.19 | -2
17 | NC(=O)c1ccc(Oc2nccc(-c3c(-c4ccc(F)cc4)ncn3C3CCNCC3)n2)cc1 | 7.07 | 4.74 | 9.02 | 3.25 | 1.41 | 3.34 | 3.6 | 3.03 | 4.26 | -3.59 | 1.23 | 3.18 | 3.14 | 1.5 | 1.61 | -4.69 | -0.8 | 1.44 | 6.51 | 2.43
18 | CCS(=O)(=O)c1ccc(OC)c(Nc2ncc(-c3cccc(-c4ccccc4F)c3)o2)c1 | -0.35 | 0.39 | 0.12 | 0.67 | 2.37 | 1.76 | 7.78 | 0.27 | 3.78 | 0.64 | 1.22 | 0.53 | -0.45 | 0.5 | 3.33 | 0.01 | 1.94 | 5.83 | 36.9 | 2.7
19 | COc1cc(Nc2ncc(-c3ccccc3)o2)cc(OC)c1OC | -0.69 | -0.27 | -0.18 | 0.44 | 6.1 | 0.56 | 9.21 | 0.79 | 6.45 | 0.2 | 5.95 | 0.45 | 1.93 | 0.52 | 6.19 | 0.43 | 3.26 | 0.35 | 3.33 | 0.69
20 | COc1cc(Nc2ncc3c(C)nc(-c4cccc(C(F)(F)F)c4)n3n2)cc(OC)c1OC | 3.91 | 2.45 | 4.96 | 0.7 | 6.83 | 3.13 | 20.8 | 6 | 28.8 | 2.35 | 7.51 | 1.78 | 3.89 | 1.13 | 9.6 | 3.14 | 7.16 | 3.78 | 21.9 | 1.23
21 | NC(=O)c1cc(-c2ccncc2)cc(-c2ccccc2)c1N | 4.95 | 4.56 | 4.47 | -0.45 | 1.56 | 2.79 | 5.38 | 4.07 | 3.97 | 4.6 | -0.18 | 2.8 | 2.69 | 0.58 | 0.44 | -1.43 | 2.3 | 1.45 | 1.33 | 1.22
22 | O=C1Nc2ccc(I)cc2C1=Cc1cc(Br)c(O)c(Br)c1 | 6.34 | 3.79 | 3.16 | 2.76 | 1.43 | 4.61 | 3.86 | 1.77 | 3.35 | -4.12 | -2.28 | 4.82 | 6.47 | 0.5 | 0.26 | -0.1 | 0.92 | 1.63 | 4.77 | -0.91
23 | CCc1nccc2c1nc(-c1nonc1N)n2CC | 3.36 | -0.55 | 1.97 | 1.84 | 2.9 | 2.75 | 4.67 | 1.55 | 3.62 | 1.31 | -0.63 | 1.93 | 2.76 | 1.21 | 2.65 | -8.01 | -0.61 | 1.1 | 2.67 | -0.31
24 | N#Cc1ccc(Oc2nccc(-c3c(-c4ccc(F)cc4)ncn3C3CCNCC3)n2)cc1 | 5.15 | 1.83 | 5.34 | 0.28 | 1.02 | 0.77 | 1.99 | 1.81 | 2.89 | -1.88 | -2.53 | 0.98 | 3.8 | 0.41 | 1.15 | 1.26 | -1.15 | 1 | -0.9 | 0.28
25 | COc1cccc(-n2cnc3c(N/N=C/c4ccncc4)ncnc32)c1 | -5.36 | -3.39 | -3.3 | -3.5 | 0.55 | -3.99 | 8.02 | -3.22 | -2.32 | -0.66 | 0.9 | -6.94 | -4.27 | -3.69 | -0.49 | -0.76 | -8.82 | 3.04 | 5.72 | -3.93
26 | c1ccc(-c2n[nH]cc2-c2ccnc(-c3ccc(OCCN4CCOCC4)cc3)c2)nc1 | -2.28 | -0.5 | 2.07 | 5.08 | 4.83 | 0.41 | 0.03 | 4.78 | 4.73 | 5.94 | 3.2 | 5.35 | 6.08 | 5.7 | 4.87 | 1.73 | 4.81 | 2.87 | 3.2 | 0.66
